# Non-standard residues stand in square brackets, D forms with d. Residues, ends and D or L forms follow the SMILES beside them. Orn = NCCC[C@H](N)C(=O)O
# Test: qHTS profiling of inhibitors of Plasmodium falciparum (HB3) proliferation (acoustic dispense)
# Details: P. falciparum HB3 in erythrocytes, SYBR Green, 72 h; at 49.8 µM (top of the series) unless noted
row,SMILES,"activity (normalised, proliferation)"
1,CCS(=O)(=O)Nc1ccc2[nH]c(O)c(C(=Nc3ccc(CN4CCCCC4)cc3)c3ccccc3)c2c1,-1.43%
2,C#Cc1cccc(Nc2ncnc3cc(OC)c(OCCCCCCC(=O)NO)cc23)c1,-0.996%
3,CCN(CC)Cc1cc(Nc2ccnc3cc(Cl)ccc23)ccc1O,-0.453% [at 23.2 µM]
4,Cc1ccc([N+](=O)[O-])cc1S(=O)(=O)N(C)N=Cc1cnc2ccc(Br)cn12,13.3%
5,C[C@H](Cn1cnc2c(N)ncnc21)OCP(=O)(O)O,92.2%
6,CC1(CN2CCC(n3c(=O)[nH]c4ccccc43)CC2)OCc2ccccc2-n2cccc21 (configuration not stated),24.8%
7,COCCn1c2c([n+](Cc3cnccn3)c1C)C(=O)c1ccccc1C2=O,-1.3%
8,CCCCCCOC(=O)C1(O)CC2OC1(C)n1c3ccccc3c3c4c(c5c6ccccc6n2c5c31)C(=O)NC4 (configuration not stated),100% [at 1.88 µM]
9,Cn1c(=O)n(-c2ccc(C(C)(C)C#N)cc2)c2c3cc(-c4cnc5ccccc5c4)ccc3ncc21,1.54%
10,CN(C(=O)OC(C)(C)C)[C@@H](Cc1ccc(O[S+](=O)([O-])c2cccc3cnccc23)cc1)C(=O)N1CCN(C(=O)OCc2ccccc2)CC1,2.29%
11,COc1ccc2nc3cc(Cl)ccc3c(Nc3cc(CN4CCCC4)c(O)c(CN4CCCC4)c3)c2n1,-3.23%
12,CC(C)C[C@@H]1NC(=O)[C@H](CCCN)NC(=O)[C@H](C(C)C)NC(=O)[C@@H]2CCCN2C(=O)[C@@H](Cc2ccccc2)NC(=O)[C@H](CC(C)C)NC(=O)[C@H](CCCN)NC(=O)[C@H](C(C)C)NC(=O)[C@@H]2CCCN2C(=O)[C@@H](Cc2ccccc2)NC1=O (cyclo(V[Orn]L[dF]PV[Orn]L[dF]P)),3.19%
